This is part of a sample that, as a whole, favours compounds with a hit. Of some 83,000 tested, about 20% had one in any assay.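 Treatment: one concentration, 48 hours, 96-well format. Scoring: percent growth, with anything below 10 considered active.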 Unmarked numbers belong to inactive results. Active and inactive are the calls of the source.

For the experiment, the system named is MDA-MB-468 breast. The experiment in a line: NCI-60 one-dose screen, 48 h (100 = growth as untreated, 0 = no growth, -100 = all killed). As to conditions: 10 µM unless noted.
For the compound `COc1ccc(-c2cc3cnc4ccccc4c3oc2=O)cc1`, the growth is 99.8%.

Consider `COc1c(C)c2c(c(O)c1C/C=C(\C)CCC(=O)O)C(=O)OC2`, for which the growth was 37.9%.

On to `O=C(Nc1cc(Cl)ccc1O)c1cccc(Nc2ccnc(C(F)(F)F)c2)c1`, for which the growth is 16%.

As to `Nc1ncnc2c1N=C(c1ccc3c(c1)OCO3)CC(c1cccc(Nc3ccnc4cc(Cl)ccc34)c1)N2` (stereo unspecified), the growth was 33.2%.

Regarding `CO[C@H]1C[C@@H]2CC[C@@H](C)[C@@](O)(O2)C(=O)C(=O)N2CCCC[C@H]2C(=O)O[C@H]([C@H](C)C[C@@H]2CC[C@@H](OC(=O)C(C)(CO)CO)[C@H](OC)C2)CC(=O)[C@H](C)/C=C(\C)[C@@H](O)[C@@H](OC)C(=O)[C@H](C)C[C@H](C)\C=C/C=C/C=C/1C`, the growth was 0.224% (active).

For the compound `Nc1c(C(=O)Nc2cccc3ncccc23)sc2nc3c(cc12)CN(Cc1ccccc1)CC3`, the growth was 31.4%.

For `CCC1C[N+]2=C(c3cc(OC)c(OC)cc3CC2)c2c1cc1n2CCc2cc(OC)c(OC)cc2-1` (stereo unspecified), the growth was 1.92% (active).

With `N#Cc1c(-c2ccc(Cl)cc2)cc(-c2cc(O)ccc2O)nc1N`, the growth is 19.4%.

For `O=S(=O)(NCCCNc1nccc(-c2c(-c3cccc(O)c3)nc3occn23)n1)c1ccc(Br)cc1`, the growth is 96.3%.

Regarding `Cc1nc2ccccc2n1-c1ncnc2c1CC(C)c1ccccc1N2C` (stereo unspecified), the growth was 80.9%.

As to `CCCCCc1ccc(S(=O)(=O)Nc2cccc(-c3csc(NC(=O)CN4CCN(C)CC4)n3)c2)cc1`, the growth was 89.5%.

With `CC1(C)CC(O)CCCCCCOc2c(CN)cccc2NC(=O)c2nc(cnc2N)-c2ccc(cc2)S1(=O)=O` (stereo unspecified), the growth is 6.87% (active).

As to `O/N=C/c1ccc(O)cc1O`, the growth is 121%.

As to `CCOP(=O)(OCC)/C(C#N)=C/c1c(C)[nH]c2ccccc12`, the growth was 99.7%.

Consider `COc1cc2c(cc1OC)-c1c(oc3c4c(ccc3c1=O)OC(C)(C)C=C4)CO2`, for which the growth is 19.2%.

Turning to `O=c1nc(-c2ccccc2)c2cc(-c3ccc(C(F)(F)F)nc3)ccc2[nH]1`, the growth was 104%.

Turning to `CCCCCCCCC1OC1CCCCCCCC(=O)O` (stereo unspecified), the growth was 89.9%.

In the case of `Cc1cc(N/N=C/c2nc(-c3ccc(Cl)cc3)oc2C)c2cc(Cl)ccc2n1`, the growth was -47.4% (active).

For the compound `O=C1Nc2ccc(Br)cc2/C1=N/c1nc(-c2ccccc2)cs1`, the growth is 99.8%.

Turning to `Oc1ccc2c(c1)CCc1ccccc1-2`, the growth was 105%.

On to `Cn1c(=O)c2c(nc(NC3=NS(=O)(=O)c4ccccc43)n2CC(=O)N2CCc3ccccc32)n(C)c1=O`, for which the growth was 102%.

Take `COc1cc2oc3cc(C)oc(=O)c3c2cc1OC`: the growth was 91%.

With `Nc1c(C(=O)Nc2ccncc2)sc2nc3c(cc12)CCCCC3`, the growth is 54.2%.

In the case of `COC(=O)C1=C(C(=O)Nc2cccnc2)C2OC1(C(Cc1ccccc1)Oc1ccccc1)C1OC21` (stereo unspecified), the growth is -66.3% (active).

Take `Clc1ccc2[nH]c3c(NCCCN4CCOCC4)ncnc3c2c1`: the growth is 33.7%.

For the compound `CCCc1cccc(CCC)c1O`, the growth is 118%.
